# Whole data set: some 25,000 sequences, median “ln(normalized median fluorescence intensity)” near 9.3, cut for the highest 2% near 10. This is one part of a sample in which the highest values are shown more often than they occur.
# Test system: PF3D7_0420300 AP2 domain 1 (GST-tagged)
# Test: gcPBM binding intensity (ln(normalized median fluorescence intensity)); higher = stronger DNA binding
# Summary of the method: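 Probes on an Agilent 4 × 180k array were primer-extended, double-stranded and 36 bp long, taken from intergenic genomic regions, with negative controls added. GST-tagged P. falciparum DNA-binding domains from E. coli, about 25 μg on average, were applied to the array for 1 h in 1× PBS containing 1% milk, 0.2 mg/ml BSA, 0.5% salmon testes DNA and 0.03% Triton X-100. Binding intensity, obtained after Alexa488 anti-GST antibody detection and a 488 nm scan, is the highest Masliner-normalised natural-log median intensity across replicate spots of either probe orientation.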
row,Sequence,gcPBM binding intensity (ln)
1,ATTATGTGCCAATACACACACACATATATATATATA [CACACA_site468],9.9
2,AAACCGTGGGAGCACACACACACACCGACACATATA [CACACA_site4338],10.1
3,CTTAAATTTTTAAATACACACATACACCCATACACA [CACACA_site4461],9.64
4,TAAATAAATTATTTTCGTACTTATTTATTTTAATTA [XGTACX_site283],9.03
5,TAAATTAAAAAACACACACACAAAAAAAAAAAAAAA [CACACA_site2263],10
6,CACATATAAATATTAACACACATAATGAGTTATATA [CACACA_site7316],9.33
7,TTTTGTTAAAAAGATGTATATTTTATAAATATTTAT [CACACA_negctrl_site101],8.92
8,TTATATAACATTATTTGTACATATAAAATATGGATG [XGTACX_site8526],9
9,AAGGCAAACAAACACACACACATATATACCTATATA [CACACA_site5203],10
10,TCATTTCACAGACACACACACACAATATATTTCCTT [CACACA_site9295],10.2
11,TACACCCACCCACATACACACACATACACATATATA [CACACA_site8503],10.2
12,GTATATAGTATGTAGAGTACTAATTTCCATATGTTC [XGTACX_site7816],9.25
13,TAAAGAAATAAATACATACACACATATATATATATA [CACACA_site3363],9.46
14,AGATAAAATAAATACACACACATAAATACGTACAAA [CACACA_site4739],10.2
15,AAAAAATCAAAACACACACACACACTAGAAAAAAAA [CACACA_site4909],10.3
16,GTATAATATGAACACACACACACACCCAAAAAAAAA [CACACA_site5152],10.2
17,AGCACCCACCAACACACACACACACCCACCCACCGA [CACACA_site368],10.3
18,AAATATAAACGGCACACACACAAAAAAAGAAAAAAA [CACACA_site649],10.2
19,CACTAAAAGAAACACACACACACACCCATATATATA [CACACA_site4151],10.2
20,TTTTTTATATATGTGTGTGTGTGTGTGTCAAGTTTA [GTGCAC_negctrl_site460],10.3
21,TATATTGATGATGATAGTACGTATGATTAGAAAAAA [XGTACX_site8989],9.18
22,AAAAAGGAGAAACACACACACACACCCATATATATA [CACACA_site905],10.2
23,TTGGCATACAGACACACACACACACCCCCACATATA [CACACA_site590],10.1

row,Sequence,gcPBM binding intensity (ln)
1,TTTTCAAAATAATATTATATCAAATGCTAAAAAGAA [TGCATGCA_negctrl_site588],8.96
2,GATTAAAATCAAAGGTGTACGCACAAATAAGTCCCA [XGTACX_site4360],9.3
3,AACAAAATTGAAGGAACACACATACAGATATATATA [CACACA_site4264],9.81
4,TTTTTTTTAATATTTTACATTGTCTGTTAACAAATA [CACACA_negctrl_site599],9.14
5,AAGTGCATATTATTCACACATAATAATTGTATACCT [CACACA_site5965],9.34
6,ATTCATTTTATTTTTTCACACACACCGATATATATA [CACACA_site9097],10
7,TTAATACATTAAATATGTACTTATATATCTCAACTA [XGTACX_site3997],9.11
8,AATACATACACAAATACACACACAAATACATACACA [CACACA_site8134],10.1
9,ACATCAAGAATTATTAAGAATACGGATAGATAAAAT [GTGCAC_negctrl_site261],9.4
10,TACTTTTATATGAATACACACAGGAATATATATATG [CACACA_site3568],9.48
11,ATATATCATAATAGAGGTACACATATTATATATATA [XGTACX_site782],9.29
12,AGCACAGACGGACACACACACATATATATATATATA [CACACA_site4341],9.88
13,CACATACACATACACATACACACGCATAGAAACATA [CACACA_site2136],9.79
14,AAAAAAAAAAATATCACACACACATAAATATAAACC [CACACA_site2278],10.2
15,AATAATGAATACACATGTACAAAAATTTTTCTTACT [XGTACX_site1962],9.41
16,AAAGAAAAAAAAAAAACACACAAAAAAAATCAAAAT [CACACA_site2871],9.94
17,AAAAATATAAACTGCACACACACAAAAAAAGAAAAA [CACACA_site648],10.1
18,AAAAAAAAAAAACACACACACACAAATACATACACA [CACACA_site706],10.2
19,GTTATAGAAGCATTCACACACACACGGACATACACA [CACACA_site6801],10.1
20,ATACATCAAGGACACACACACACACCCACACCCACA [CACACA_site8013],10.3
21,AGATAAAAAAAGTACACACACACATATATTTATATA [CACACA_site7437],10.1
22,TGGATATATGTAAAAATTGCAAGAAAGATAAAAGGA [CACACA_negctrl_site64],9.6
23,TAAAAAAAATAGCATACACACATATATACCTATATA [CACACA_site4535],9.72

row,Sequence,gcPBM binding intensity (ln)
1,TATAAATATACAAACACACATACAAACATATATATA [CACACA_site1120],9.91
2,AAATTCTTAACCCAACGTACATATAATAAATTCTTA [XGTACX_site8538],9.1
3,AACAGATAAAAGGGTACACACATATATACAAGTACA [CACACA_site7959],9.9
4,TACAATATAAAATACACACACACAAACATATATTTA [CACACA_site5941],10.2
5,GTAATATCAATATAAAGTACACACTATAGTATGTAT [XGTACX_site4714],9.52
6,AATAATATTAATAAAAGTACATGTGTAATATATATA [XGTACX_site5922],9.51
7,CGCTTTATTTATATATGTACATATATATATATATAC [XGTACX_site5012],9.33
8,AACACAAATAAGTATTTGGATTATATTACATTTATA [CACACA_negctrl_site465],9.18
9,TATATATATATATATACACACATATATATAAATATA [CACACA_site2035],9.2
10,AATATGTCTTAAAAAAGTACATAAATTTTAACTTCA [XGTACX_site6670],8.84
11,AAAACAGACAAACACACACACACATATATATATATA [CACACA_site3393],10
12,ATAATATCATCAAACGCACACATACATAAATATATT [CACACA_site5230],9.55
13,TATAAATAAATATACACACACACATATAAATATGTA [CACACA_site6504],10.1
14,AATATATATATATATACACACACACCGATATATATA [CACACA_site8158],10.1
15,AAAAAAAACGGACACACACACATTCAATATAAAACA [CACACA_site4189],10.2
16,TTATTATAAATGTTTTGTACGTACATCCGAAAATAA [XGTACX_site2175],9.05
17,TCTTCTTAACCAACTATGAAAAGGAAAAATATAACA [GTGCAC_negctrl_site565],9.06
18,ATGTAATATATTATATGTACATATTTTTATGTAGAT [XGTACX_site5945],9.2
19,TATATATATAGACACACACACATATAAATAAATAAA [CACACA_site444],10.1
20,CATACAGATGGACACACACACACACCCACAGACAAA [CACACA_site4431],10.1
21,AAAAAGGATAAACACACACACACACCGATATATATA [CACACA_site8206],10.2
22,CTCTTGTCATTTTGCACACACACATGTATAGGTTAT [CACACA_site3057],10.2
23,AGATACTTTCCTCAAACACACAAAACTATACAACAA [CACACA_site1474],9.45

row,Sequence,gcPBM binding intensity (ln)
1,TATAATAGTTCATAGGTGCAATATAATAAATTTATA [GTGCAC_site9573],9.13
2,ATATATATATAGTGCACACTTAAGAATATAAAGAGG [CACACA_site1151],9.45
3,TATTTTTAATAAAAACGTACGGAATACAAAAAAAAT [XGTACX_site3477],9.4
4,AAAATATAATATAATGCACACATAAACAAAAAAAAA [CACACA_site8161],9.78
5,ACTTGTAAGAGACACACACACACACGGATATAAATA [CACACA_site6517],10.1
6,AAAAAAAAAAAACATACACACAAATAAATACATACA [CACACA_site6073],9.9
7,ATCAAGCACGAACACACACACACACGCACGCCCACA [CACACA_site6308],10.2
8,ACCATATAAATAAACACACACACACCCATATATATA [CACACA_site2321],10.2
9,AAATAGAAAAAATATACACACACTTATTAAATAAAA [CACACA_site3313],9.86
10,ATAATAAAAAAAAATGCACACATATATATATATATA [CACACA_site8766],9.21
11,CACACGCACAGACACACACACACACGGATATAAATA [CACACA_site6301],10.2
12,GATAAAATAAAAGTGGGTACTTAAATATATATATAA [XGTACX_site8457],9.28
13,TTATTTTTTCAAGAATGTACTTACGAATTGTCGTAT [XGTACX_site1363],8.78
14,AAAAAATAATTGAAGTGTACGTACAATGATTTTACT [XGTACX_site7663],9.35
15,TATATAAATGGACACACACACACCTTATAATTATTA [CACACA_site6093],10.2
16,TTTTTTTTCTATGTGGTGCACATTATTTTTTTTTTT,9.41
17,CACGCATACAGACACACACACACACGGATATAAATA [CACACA_site6445],10.3
18,ATTAAAAAAGAATATACACACCAAAACTGTTTGTTA [CACACA_site4687],9.21
19,TTTCCTTTTTTAATATGTACACATATTATTATATCT [XGTACX_site3079],9.45
20,ATAATATAACACAAATGTACAAAAAATAAATAAATA [XGTACX_site385],9.51
